Results filed as inconclusive are left out. A structure can be active in one record and inactive in another. Activity calls are given as the source filed them. The call rests on the fitted dose curve.

Test [1] deals with Acetylcholinesterase (Homo sapiens) (UniProt P22303). The experiment in a line: Acetylcholinesterase (AChE) small molecule antagonists: colormetric cell-based qHTS assay (AID 1347395). Further: nearly all actives have a fitted effect of over 30% in size. Further: potency means the concentration at half of the fitted maximal effect. The gist of the method: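 SH-SY5Y cells; cpd 30 min 37 C; + DTNB/acetylthiocholine, 90 min 37 C; colorimetric thiocholine read; qHTS.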
Test [2] shares this target. Description: Acetylcholinesterase (AChE) small molecule antagonists: enzyme-based qHTS assay (AID 1347397). Further: nearly all actives have a fitted effect of over 55% in size. Further: potency means the concentration at half of the fitted maximal effect. The note with it: Potency: AChE enzyme activity inhibition; outcome: AChE enzyme activity inhibition. The gist of the method: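 rhAChE 50 mU/mL (dispensed) + cpd or DMSO, 30 min RT; add DTNB/acetylthiocholine cocktail, 10 min RT; colorimetric thiocholine readout. qHTS, 1536-well format.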
For orientation: In qHTS, concentration-response curves come from the screen itself.

Test [3] shares this target. The experiment in a line: Acetylcholinesterase (AChE) small molecule antagonists: fluorescence cell-based qHTS assay (AID 1347398). Further: nearly all actives have a fitted effect of over 50% in size. Further: potency means the concentration at half of the fitted maximal effect. The note with it: Potency: AChE activity; outcome: AChE activity. The gist of the method:
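Read-out is Thiolite Green fluorescence at Ex/Em = 490/520 nm, formed by reaction with thiocholine released when cellular AChE in SH-SY5Y cells hydrolyzes acetylthiocholine. Compounds were preincubated 30 min at 37 C before substrate.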

Test [4] shares this target. Description: Acetylcholinesterase (AChE) small molecule antagonists: enzyme-based qHTS assay with human liver microsomes (AID 1347399). Further: nearly all actives have a fitted effect of over 60% in size. The note with it: Potency: qHTS inhibition; outcome: qHTS inhibition. In outline: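 Recombinant human AChE (50 mU/mL in the enzyme mix) and human liver microsomes (0.25 mg/mL final) were preincubated with compound and NADPH (0.25 mg/mL final) for 30 min at 37 C. Acetylthiocholine/DTNB was then added; thiocholine was read colorimetrically after 10 min at room temperature.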
On the % scale 0 is the no-effect control and ±100 the full control effect.

Acetylcholinesterase (Homo sapiens), sequence (P22303 whole entry, looked up): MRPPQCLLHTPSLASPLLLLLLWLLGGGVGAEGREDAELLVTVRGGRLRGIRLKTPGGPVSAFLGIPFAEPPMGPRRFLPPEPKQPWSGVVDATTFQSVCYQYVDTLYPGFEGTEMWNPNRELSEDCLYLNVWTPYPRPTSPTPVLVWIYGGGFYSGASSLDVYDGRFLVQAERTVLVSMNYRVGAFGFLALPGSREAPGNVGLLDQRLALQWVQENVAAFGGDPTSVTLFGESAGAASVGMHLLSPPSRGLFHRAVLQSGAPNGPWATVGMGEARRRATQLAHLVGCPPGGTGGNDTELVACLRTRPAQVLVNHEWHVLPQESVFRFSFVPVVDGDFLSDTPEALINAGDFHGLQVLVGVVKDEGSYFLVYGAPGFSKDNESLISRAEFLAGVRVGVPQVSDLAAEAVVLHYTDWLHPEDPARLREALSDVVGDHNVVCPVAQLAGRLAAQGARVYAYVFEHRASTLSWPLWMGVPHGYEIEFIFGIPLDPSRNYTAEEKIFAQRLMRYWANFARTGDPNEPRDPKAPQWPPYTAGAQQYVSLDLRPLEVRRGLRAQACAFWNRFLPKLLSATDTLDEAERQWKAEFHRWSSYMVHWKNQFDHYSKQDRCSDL

Consider `C#CCN[C@@H]1CCc2ccccc21`, for which the result in test [1], in test [2], in test [3] and in test [4] was inactive.

On to `Cc1ccc(C#N)cc1`, for which the Potency result in test [1], in test [2], in test [3] and in test [4] was “inactive” each time.

Regarding `O=C(O)c1ccccc1OP(=O)(O)O`, the Potency result in test [1], in test [2], in test [3] and in test [4] was “inactive” in each case.

Regarding `CC(C)=CC=O`, the Potency result in test [1], in test [2], in test [3] and in test [4] was “inactive” each time.

For `CCCCOC(=O)c1ccc(O)cc1`, the Potency result in test [1], in test [2] and in test [4] was “inactive” in each case. Further, the Potency in test [3] was 36 µM (active) and inactive.

Take `OC/C=C/c1ccccc1`: the Potency entry in test [1], in test [2], in test [3] and in test [4] was “inactive” each time.

On to `Oc1ccc(C2(c3ccc(O)c(C4CCCCC4)c3)CCCCC2)cc1C1CCCCC1`, for which the Potency result in test [1], in test [2], in test [3] and in test [4] was “inactive” each time.

Consider `CCCNCCC`, for which the Potency entry in test [1], in test [2], in test [3] and in test [4] was “inactive” in each case.

With `CCC(=O)Oc1ccc(/C(CC)=C(\CC)c2ccc(OC(=O)CC)cc2)cc1`, the Potency result in test [1], in test [2], in test [3] and in test [4] was “inactive” throughout.

Regarding `CCN(CC)C(=O)c1ccc(O)c(OC)c1`, the Potency entry in test [1], in test [2], in test [3] and in test [4] was “inactive” in each case.

As for `O=C(O)CN(CCOCCOCCN(CC(=O)O)CC(=O)O)CC(=O)O`, the activity, negative = inhibition in test [1] was -1.41% [at 0.435 µM] (inactive). Further, the activity change, negative = inhibition was -0.554% [at 0.435 µM] (inactive) in test [2], 2.07% [at 0.439 µM] (inactive) in test [3] and -0.252% [at 0.435 µM] (inactive) in test [4].

Consider `COc1ccc(OC)c(N=Nc2c(O)ccc3ccccc23)c1`, for which the Potency result in test [1], in test [2], in test [3] and in test [4] was “inactive” each time.

Take `CN1C(C(=O)Nc2ccccn2)=C(O)c2sccc2S1(=O)=O`: the Potency result in test [1], in test [2], in test [3] and in test [4] was “inactive” throughout.

As to `CC(CC(C#N)(c1ccccc1)C(C)C)N(C)C` (stereo not given), the Potency result in test [1], in test [2], in test [3] and in test [4] was “inactive” each time.

Turning to `CCN(CC)C(=O)C1CN2CCc3cc(OC)c(OC)cc3C2CC1OC(C)=O` (stereo not given), the Potency result in test [1], in test [2], in test [3] and in test [4] was “inactive” throughout.

As for `C=Cc1ccccc1C=C`, the Potency entry in test [1], in test [2], in test [3] and in test [4] was “inactive” each time.

With `Cc1c(C(C)C)c(=O)n(-c2ccccc2)n1C`, the Potency result in test [1], in test [2], in test [3] and in test [4] was “inactive” throughout.

With `CCCCCCCCCCCCS`, the Potency entry in test [1], in test [2], in test [3] and in test [4] was “inactive” each time.

Turning to `Cc1oc(-c2ccccc2)nc1CCOc1ccc(C[C@H](Nc2ccccc2C(=O)c2ccccc2)C(=O)O)cc1`, the Potency entry in test [1], in test [3] and in test [4] was “inactive” throughout. The Potency in test [2] was 56.4 µM (active).

For the compound `Nc1cc(-c2ccncc2)c[nH]c1=O`, the Potency result in test [1], in test [2], in test [3] and in test [4] was “inactive” throughout.

On to `C/C=C\C/C=C/CCCCCCCCOC(C)=O`, for which the Potency entry in test [1], in test [2], in test [3] and in test [4] was “inactive” throughout.

As to `COc1ccc(CN(CCN(C)C)c2ccccn2)cc1`, the Potency entry in test [1], in test [2], in test [3] and in test [4] was “inactive” throughout.

In the case of `O=C1CCCc2c(O)cccc21`, the Potency result in test [1], in test [2], in test [3] and in test [4] was “inactive” in each case.

For the compound `CCOCCn1c(C2CCN(CCc3ccc(C(C)(C)C(=O)O)cc3)CC2)nc2ccccc21`, the Potency entry in test [1], in test [2], in test [3] and in test [4] was “inactive” in each case.

As for `CCCCCCCCOc1ccc(C(=O)c2ccccc2)c(O)c1`, the Potency entry in test [1], in test [2], in test [3] and in test [4] was “inactive” throughout.

With `NC[C@H]1O[C@H](O[C@H]2[C@H](O)[C@@H](O[C@H]3O[C@H](CO)[C@@H](O)[C@H](N)[C@H]3O)[C@H](N)C[C@@H]2N)[C@H](N)[C@@H](O)[C@@H]1O`, in test [1], the activity, negative = inhibition was 1.64% [at 23.6 µM] (inactive). The results for the activity change, negative = inhibition in test [2], in test [3] and in test [4] were 0.27% [at 23.6 µM] (inactive), 4.18% [at 23.8 µM] (inactive) and 3.75% [at 23.6 µM] (inactive), respectively.

For the compound `c1ccc2sc(SN3CCOCC3)nc2c1`, the Potency entry in test [1], in test [2], in test [3] and in test [4] was “inactive” each time.

As to `CC(=O)O[C@@H]1C(=O)O[C@@H]2[C@H]1OC(=O)[C@@H]2OC(C)=O`, the Potency result in test [1], in test [2], in test [3] and in test [4] was “inactive” each time.

For `CC1=CC(=O)/C(=C(/C)O)C(=O)O1`, the Potency entry in test [1], in test [2], in test [3] and in test [4] was “inactive” each time.

Consider `CC(C)c1cccc(C(C)C)c1N`, for which the Potency result in test [1], in test [2], in test [3] and in test [4] was “inactive” throughout.

For the compound `OCCSc1ccccc1`, the Potency result in test [1], in test [2], in test [3] and in test [4] was “inactive” each time.

Consider `Cc1cc(S(=O)(=O)O)c(N)cc1Cl`, for which the Potency entry in test [1], in test [2], in test [3] and in test [4] was “inactive” in each case.

Consider `OCCOCCOCCO`, for which the Potency result in test [1], in test [2], in test [3] and in test [4] was “inactive” in each case.

For the compound `CC(C)NC(=O)NC(C)C`, the Potency entry in test [1], in test [2], in test [3] and in test [4] was “inactive” throughout.

For the compound `Cc1ccc2ccccc2c1[N+](=O)[O-]`, the Potency result in test [1], in test [2], in test [3] and in test [4] was “inactive” in each case.

Consider `COc1ccc([C@@H]2CC(=O)c3c(O)cc(O[C@@H]4O[C@H](CO[C@@H]5O[C@@H](C)[C@H](O)[C@@H](O)[C@H]5O)[C@@H](O)[C@H](O)[C@H]4O)cc3O2)cc1OC`, for which the Potency result in test [1], in test [2], in test [3] and in test [4] was “inactive” each time.

As for `CNS(=O)(=O)Cc1ccc2[nH]cc(CCN(C)C)c2c1`, the Potency result in test [1], in test [2], in test [3] and in test [4] was “inactive” throughout.

For the compound `O=C(Nc1cccc(C2=NCCN2)c1)Nc1cccc(C2=NCCN2)c1`, the Potency in test [1] was 3.79 µM (active); in test [2], 10.7 µM (active); in test [3], 2.13 µM (active). The activity change, negative = inhibition in test [4] was -3.93% [at 23.6 µM] (inactive).

Regarding `c1ccc2cnccc2c1`, the Potency result in test [1], in test [2], in test [3] and in test [4] was “inactive” each time.

For `CC(C)(C)S`, the Potency result in test [1], in test [2], in test [3] and in test [4] was “inactive” throughout.

Take `C=CC(C)(CCC=C(C)C)OC(=O)c1ccccc1` (stereo not given): the Potency result in test [1], in test [2], in test [3] and in test [4] was “inactive” each time.

In the case of `CN(C)CCN(C)CCN(C)C`, the Potency result in test [1], in test [2], in test [3] and in test [4] was “inactive” each time.

Turning to `CN1CC(=O)NC1=N`, the Potency entry in test [1], in test [2], in test [3] and in test [4] was “inactive” each time.

Turning to `c1cc(N(CC2CO2)CC2CO2)ccc1Cc1ccc(N(CC2CO2)CC2CO2)cc1` (stereo not given), the Potency result in test [1], in test [2], in test [3] and in test [4] was “inactive” in each case.

In the case of `NNC(=O)OCc1ccccc1`, the Potency result in test [1], in test [2], in test [3] and in test [4] was “inactive” each time.

Turning to `CC(=O)OCC(C)C`, the Potency entry in test [1], in test [2], in test [3] and in test [4] was “inactive” throughout.

For the compound `CC(=O)O[C@]1(C(C)=O)CC[C@H]2[C@@H]3C[C@H](C)C4=CC(=O)CC[C@]4(C)[C@H]3CC[C@@]21C`, the Potency entry in test [1], in test [2], in test [3] and in test [4] was “inactive” in each case.

For `C[Si](C)O[Si](C)C`, the Potency entry in test [1], in test [2], in test [3] and in test [4] was “inactive” throughout.

As for `Cc1sccc1Br`, the Potency result in test [1], in test [2], in test [3] and in test [4] was “inactive” throughout.

Regarding `CN1N=C(C(N)=O)CCC1=O`, the Potency entry in test [1], in test [2], in test [3] and in test [4] was “inactive” each time.

With `OCCN(CCO)c1ccccc1`, the Potency result in test [1], in test [2], in test [3] and in test [4] was “inactive” in each case.

In the case of `CCCCCCCC1CCCC1=O` (stereo not given), the Potency result in test [1], in test [2], in test [3] and in test [4] was “inactive” each time.

For `C=Cc1ccccc1`, the Potency result in test [1], in test [2], in test [3] and in test [4] was “inactive” each time.

In the case of `CC(C)c1ccc2c(C(C)C)cc(C(C)C)c(S(=O)(=O)O)c2c1`, the Potency entry in test [1], in test [2], in test [3] and in test [4] was “inactive” each time.

On to `CCC(C)COC(C)=O` (stereo not given), for which the Potency result in test [1], in test [2], in test [3] and in test [4] was “inactive” throughout.

For the compound `COC(=O)/C=C/c1ccccc1`, the Potency entry in test [1], in test [2], in test [3] and in test [4] was “inactive” each time.

On to `O=C(Nc1ccccc1)Nc1ccccc1`, for which the Potency result in test [1], in test [2], in test [3] and in test [4] was “inactive” each time.

With `O=C1NC(=O)[C@@]2(CCOc3ccc(F)cc32)N1`, the Potency entry in test [1], in test [2], in test [3] and in test [4] was “inactive” throughout.

`Nc1ccc(C(=O)Oc2ccccc2)c(O)c1`: the Potency result in test [1], in test [2], in test [3] and in test [4] was “inactive” in each case.

`C1CC(COCC2CO2)CCC1COCC1CO1` (stereo not given): the Potency result in test [1], in test [2], in test [3] and in test [4] was “inactive” each time.
